PLC-beta3 inh = human PLC-beta3 inhibitors, primary screen, biochemical, fluorescence; Purified PLC-beta3, fluorogenic substrate; 1-phosphatidylinositol 4,5-bisphosphate phosphodiesterase beta-3 (Homo sapiens), Q01970; inhibition, % at 12.2 µM; 0.18% of 370,000 active
PLC-gamma1 inh = PLC-gamma1 enzyme inhibitors, primary screen, biochemical, fluorescence, purified enzyme; fluorogenic substrate; inhibition, % at 12.2 µM; 1-phosphatidylinositol 4,5-bisphosphate phosphodiesterase gamma-1 (Homo sapiens), P19174; AID 720700, 2013; 0.84% of 370,000 active; in the data active means inhibition above about 9.5%
ADAM10 inh = human ADAM10 inhibitors, primary screen, biochemical, QFRET, HTS; Disintegrin and metalloproteinase domain-containing protein 10 (Homo sapiens), O14672; recombinant ADAM10, EDANS/DABCYL FRET peptide cleavage, 3 h; inhibition, % at 7 µM; 0.62% of 370,000 active; AID 720582, 2013;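 active means inhibition above a per-campaign cutoff equal to the mean of compounds falling between control-based bounds plus 3 SD, cut at about 20% in these data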
ADAM17 inh = ADAM17 inhibitors, primary screen, biochemical, QFRET | Disintegrin and metalloproteinase domain-containing protein 17 (Homo sapiens), P78536 | recombinant ADAM17, EDANS/DABCYL FRET peptide cleavage | inhibition, % at 6.95 µM | 0.83% of 370,000 active;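 active means inhibition above the mean of compounds lying between control limits plus 3 SD, set per campaign, cut at about 8.5% in these data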
Target sequence (P78536 215-824 limits assumed): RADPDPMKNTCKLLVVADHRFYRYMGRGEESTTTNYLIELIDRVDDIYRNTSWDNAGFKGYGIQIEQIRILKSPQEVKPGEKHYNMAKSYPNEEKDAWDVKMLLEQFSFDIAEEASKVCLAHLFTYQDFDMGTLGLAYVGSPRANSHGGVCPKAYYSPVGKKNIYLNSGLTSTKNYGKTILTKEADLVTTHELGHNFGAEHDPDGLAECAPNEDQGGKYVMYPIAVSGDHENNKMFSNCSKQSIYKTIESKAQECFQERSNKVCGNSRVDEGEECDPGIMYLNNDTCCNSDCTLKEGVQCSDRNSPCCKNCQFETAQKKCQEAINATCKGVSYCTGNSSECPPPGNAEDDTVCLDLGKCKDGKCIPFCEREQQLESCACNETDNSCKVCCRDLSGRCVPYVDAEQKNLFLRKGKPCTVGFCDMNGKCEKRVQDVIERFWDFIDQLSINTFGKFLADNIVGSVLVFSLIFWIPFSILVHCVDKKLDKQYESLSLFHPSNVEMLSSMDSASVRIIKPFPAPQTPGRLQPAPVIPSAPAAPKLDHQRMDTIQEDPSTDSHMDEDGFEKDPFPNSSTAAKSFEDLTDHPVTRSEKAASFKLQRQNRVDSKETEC
Rce1 inhib = yeast Rce1p protease inhibitors, primary screen, biochemical, fluorescence, cell-free homogeneous | CAAX prenyl protease 2 (Saccharomyces cerevisiae (strain ATCC 204508 / S288c)), Q03530 | yeast membranes, quenched prenylated peptide cleavage fluorescence | calls only | 0.27% of 290,000 active | AID 2563, 2010;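 active means fall in fluorescence gain of 50% or more versus controls, with final raw signal at or below 3038400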
ADAM10 confirm = human ADAM10 inhibitors, confirmation, biochemical, QFRET, triplicate; shares compounds with ADAM10 inh; ADAM10 QFRET peptide cleavage, EDANS fluorescence; inhibition, % at 6.95 µM; 1% of 2,100 active; AID 743208, 2013;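 active means inhibition above about 20% chosen separately for each screening run, limit read from the data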
ADAM17 counter = ADAM17 inhibitors, counter-screen for ADAM10 exosite inhibitor project, biochemical, QFRET, high throughput | shares compounds with ADAM10 inh | ADAM17 QFRET peptide cleavage, EDANS fluorescence | inhibition, % at 6.95 µM | 0.5% of 2,100 active;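 active means mean triplicate inhibition above the solvent-only control wells' mean plus 3 SD, cut at about 12% in these data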
ADAM10 ctr = ADAM10 inhibitors, counter-screen for ADAM17 exosite inhibitor project, biochemical, FRET, human ADAM10. inhibition, % at 6.95 µM. recombinant ADAM10, EDANS/DABCYL FRET peptide cleavage, 3 h. shares compounds with ADAM17 inh. AID 743256, 2014. 47% of 2,900 active;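 active means mean inhibition over the triplicate runs exceeds the activity threshold set in the earlier primary screen, cut at about 20% in these data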
ADAM17 confirm = ADAM17 inhibitors, hit retest, confirmation, biochemical, QFRET peptide cleavage. inhibition, % at 6.95 µM. recombinant ADAM17, EDANS/DABCYL QFRET peptide cleavage. shares compounds with ADAM17 inh. AID 743257, 2014. 65% of 2,900 active;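 active means mean inhibition across replicates above the hit cutoff set in the primary screen, cut at about 8.5% in these data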
PLCgamma1 ctr = PLC-gamma1 enzyme inhibitors, counter-screen for PLC-beta3 inhibitor project, biochemical, fluorescence; purified PLC-gamma1, fluorogenic substrate; shares compounds with PLC-gamma1 inh; inhibition, % at 12.3 µM; 3.1% of 3,300 active; in the data active means inhibition above about 9.5%
PLCbeta3 conf = PLC-beta3 inhibitor confirmation, biochemical, fluorescence, purified enzyme; shares compounds with PLC-gamma1 inh; AID 743261, 2014; fluorogenic substrate fluorescence; 1% of 3,300 active; inhibition, % at 12.3 µM
Each line names hits and unclear results; the compound was inactive in the other large screens (follow-up assays come after a bar, where shown). Compounds with a hit are over-represented: about 2.1% of the library has one in this group of screens. Unless noted, no stated cut-off is given here; in the data, active means inhibition above about 11%; inactive means the rest.

Cc1nc(N2CCC(C)CC2)c2c(C)c(C(=O)Nc3ccc(C(F)(F)F)cc3)sc2n1	none
COc1ccc(S(=O)(=O)Nc2ccc(C)cc2)cc1N(C)S(=O)(=O)c1ccc(Cl)cc1	PLC-gamma1 inh 11, ADAM10 inh 32, ADAM17 inh 19 | ADAM10 confirm inactive | ADAM17 counter inactive | ADAM10 ctr 40 | ADAM17 confirm 21 | PLCgamma1 ctr inactive | PLCbeta3 conf inactive
CCOC(=O)c1cnc2ccc(Br)cc2c1NCCO	none
O=C(O)c1ccccc1NS(=O)(=O)c1ccc(NNC(=S)Nc2ccc(OC(F)F)cc2)c([N+](=O)[O-])c1	PLC-gamma1 inh 14, ADAM10 inh 24, ADAM17 inh 11 | ADAM10 confirm inactive | ADAM17 counter inactive | ADAM10 ctr inactive | ADAM17 confirm 12 | PLCgamma1 ctr 17 | PLCbeta3 conf inactive
COc1cc(/C=N/NC(=O)[C@H](Cc2c[nH]c3ccccc23)NC(=O)OCC(C)C)cc([N+](=O)[O-])c1O	PLC-gamma1 inh 14, ADAM10 inh 32, ADAM17 inh 16 | ADAM10 confirm inactive | ADAM17 counter inactive | ADAM10 ctr inactive | ADAM17 confirm inactive | PLCgamma1 ctr inactive | PLCbeta3 conf inactive
C#CCn1c(S(=O)(=O)Cc2ccc(C)cc2)nc(-c2ccccc2)c1-c1ccccc1	PLC-gamma1 inh 10, ADAM10 inh 23 | ADAM10 confirm inactive | ADAM17 counter inactive | PLCgamma1 ctr inactive | PLCbeta3 conf inactive
O=C(CN1CCN(S(=O)(=O)c2ccc(Br)cc2)CC1)Nc1ccc2c(c1)OCO2	PLC-gamma1 inh 10.0, ADAM10 inh 21 | ADAM10 confirm inactive | ADAM17 counter inactive | PLCgamma1 ctr inactive | PLCbeta3 conf inactive
CCc1ccc(NC(=O)C2=CC(c3cccs3)=NS(=O)(=O)N2C)cc1	PLC-gamma1 inh 16, ADAM10 inh 29, ADAM17 inh 18 | ADAM10 confirm inactive | ADAM17 counter inactive | ADAM10 ctr 23 | ADAM17 confirm 13 | PLCgamma1 ctr inactive | PLCbeta3 conf inactive
CC1CCCCN1C(=O)COC(=O)/C=C/c1ccc2ccccc2n1 (configuration not stated)	none
CCCCN(CC)S(=O)(=O)c1ccc2c(c1)CCCN2C(C)=O	none
Cc1cc(NC(=O)CN2CCC(C)CC2)no1	none
CCn1cc(CN2CCc3c([nH]c4ccccc34)C2c2cccc(OC)c2OC)c(C)n1 (configuration not stated)	none
O=C(Nc1ccon1)Nc1cccc(Cl)c1Cl	none
CC(C)CN1C(=O)[C@]2(CC(=O)N(C)C2c2ccccc2)c2cc(-n3cc(C4=CCCCC4)nn3)ccc21 (some centres not stated)	none (no result: Rce1 inhib)
O=C(c1ccco1)N1CCN(Cc2cc(=O)c(OCc3ccccc3F)co2)CC1	none
CS(=O)(=O)N(CC(=O)N1CCCCCC1)c1cccc(F)c1	none
CCOc1ccc(/C=C(\C)C(=O)c2c(C)cc(C)[nH]c2=O)cc1	PLC-gamma1 inh 12, ADAM10 inh 20 | ADAM10 confirm inactive | ADAM17 counter inactive | PLCgamma1 ctr inactive | PLCbeta3 conf inactive
O=C(O)c1ccccc1/C=N/NC(=S)NC1CCCCC1	PLC-gamma1 inh 11, ADAM10 inh 23 | ADAM10 confirm inactive | ADAM17 counter inactive | PLCgamma1 ctr inactive | PLCbeta3 conf inactive
O=C1C=C(c2ccc3ncccc3c2)C[C@@H](c2ccc(Cl)cc2)C1	PLC-gamma1 inh 11, ADAM10 inh 20 (no result: Rce1 inhib) | ADAM10 confirm inactive | ADAM17 counter inactive | PLCgamma1 ctr inactive | PLCbeta3 conf inactive
CCCC(C)NC(=O)CN(Cc1ccco1)S(=O)(=O)c1ccccc1 (configuration not stated)	none (no result: Rce1 inhib)
COC(=O)[C@]12C[C@H](CC(=O)NCc3ccc(C)o3)C(=O)N(Cc3ccco3)C1=C[C@H](C(C)(C)C)O[C@@H]2C	none (no result: Rce1 inhib)
O=C(Cc1ccc(Br)cc1)OCC(=O)c1ccc[nH]1	none (no result: Rce1 inhib)
CC1(Cc2ccccc2OC(F)(F)F)C(=O)Nc2ccc(-c3ccsc3)cc21 (configuration not stated)	PLC-gamma1 inh 11, ADAM10 inh 30, ADAM17 inh 10 (no result: Rce1 inhib) | ADAM10 confirm inactive | ADAM17 counter inactive | ADAM10 ctr 24 | ADAM17 confirm 14 | PLCgamma1 ctr inactive | PLCbeta3 conf inactive
O=C(OCc1ccccc1Cl)c1cc([N+](=O)[O-])ccc1N1CCOCC1	PLC-gamma1 inh 14, ADAM10 inh 20 | ADAM10 confirm inactive | ADAM17 counter inactive | PLCgamma1 ctr inactive | PLCbeta3 conf inactive
O=C(NC(=S)Nc1ccc(S(=O)(=O)Nc2nccs2)cc1)c1ccc(F)c(F)c1	PLC-gamma1 inh 14, ADAM10 inh 24, ADAM17 inh 11 | ADAM10 confirm inactive | ADAM17 counter inactive | ADAM10 ctr inactive | ADAM17 confirm inactive | PLCgamma1 ctr inactive | PLCbeta3 conf inactive
Cc1cc2c(N=NC(=O)C3CC3c3ccccc3)c(O)[nH]c2cc1Br (configuration not stated)	none
COc1ccc(N=C2SC(CC(=O)Nc3ccccc3)C(=O)N2Cc2ccco2)cc1 (configuration not stated)	PLC-beta3 inh 11, ADAM10 inh 28, ADAM17 inh 9.3 | ADAM10 confirm inactive | ADAM17 counter inactive | ADAM10 ctr 20 | ADAM17 confirm 14 | PLCgamma1 ctr inactive | PLCbeta3 conf inactive
COc1ccc(CC/C(C)=N\NC(N)=O)cc1	none

Screening data from PubChem.
